Drawing on PubChem BioAssay, this text covers z-score and composite z-score for 9 compounds.

Assay [1] is described as follows: compound effects on lung adenocarcinoma cell viability – A549, calcein-AM fluorescence, 48 h, basal, profiling panel (AID 1162). Further: test concentration not given here. The following applies: higher = more signal.
Assay [2] is described as follows: compound effects on differentiated 3T3-L1 adipocyte viability – cell-based, 3T3-L1 adipocytes, calcein-AM fluorescence, 48 h, basal, profiling panel (AID 1163). Further: test concentration not given here. The following applies: 3T3-L1 adipocytes viability, higher = more signal.
Assay [3] can be described thus: compound effects on hepatocellular carcinoma cell viability – HepG2, calcein-AM fluorescence, 48 h, basal, profiling panel (AID 1164). Further: test concentration not given here. The following applies: higher = more signal.
Assay [4] is described as follows: compound effects on multiple myeloma cell viability – MM1S, calcein-AM fluorescence, 48 h, basal, profiling panel (AID 1165).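 Further: viability of MM1S multiple myeloma cells under basal unstimulated conditions; test concentration not given here.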 To be noted: higher = more signal.
The nature of assay [5]: calcein-AM signal in unstimulated myeloma cells – cell-based, calcein-AM fluorescence, 48 h, PK04 Diversity Set, profiling panel (AID 1166).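 Further: cells grown under basal conditions without added stimulus; test concentration not given here.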 The following applies: RPMI8226 myeloma viability, higher = more signal.
The nature of assay [6]: JC-1 mitochondrial signal, unstimulated HepG2 cells – cell-based, JC-1 fluorescence, 24 h, 100 nL compound, profiling panel (AID 1167). Further: test concentration not given here. To be noted: HepG2 mitochondrial potential, higher = more signal.
Assay [7] is described as follows: JC-1 mitochondrial signal, unstimulated adipocytes – cell-based, JC-1 fluorescence, 3T3-L1 adipocytes, 24 h, 100 nL compound, profiling panel (AID 1168). Further: test concentration not given here. The following applies: JC-1 mitochondrial fluorescence, higher = more signal, called active from +8 up or from −8 down.
Assay [8] is described as follows: JC-1 mitochondrial signal, unstimulated myeloma cells – cell-based, JC-1 fluorescence, RPMI8226, 24 h, 100 nL compound, profiling panel (AID 1169). Further: test concentration not given here. The following applies: JC-1 mitochondrial potential fluorescence, higher = more signal.
Assay [9] can be described thus: JC-1 mitochondrial signal, unstimulated MM1S myeloma – cell-based, JC-1 fluorescence, 24 h, 100 nL compound, profiling panel (AID 1170). Further: test concentration not given here. To be noted: MM1S mitochondrial potential, higher = more signal.
Assay [10] can be described thus: resazurin metabolic signal in A549 cells – cell-based, resazurin fluorescence, 24 h, PK04 Diversity Set, profiling panel (AID 1171). Further: test concentration not given here. The following applies: A549 viability, higher = more signal, called active from +8 up or from −8 down. (The colour change of resazurin is a common sign of viable cells or microbes.)
Assay [11] can be described thus: resazurin metabolic signal in HepG2 cells – cell-based, resazurin fluorescence, 24 h, PK04 Diversity Set, profiling panel (AID 1172). Further: test concentration not given here. The following applies: HepG2 viability, higher = more signal.
A short description of assay [12]: budding yeast growth changes without added modifier – OD600, strain BY4716, 24 h, basal condition, primary screen (AID 1173). To be noted: S. cerevisiae BY4716 growth, OD600, 24 h; higher = more signal, called active from +8 up or from −8 down.
Assay [13] is described as follows: viability profiling in MM1S myeloma cells – cell-based, resazurin fluorescence, basal, 24 h, PK04 Diversity Set, profiling panel (AID 1174). Further: test concentration not given here. The following applies: higher = more signal, called active from +8 up or from −8 down.
Assay [14] addresses Dihydroorotate dehydrogenase (quinone), mitochondrial (Plasmodium falciparum (isolate 3D7)) (UniProt Q08210). Briefly: inhibition of P. falciparum DHODH – biochemical, C-terminal His tag, absorbance 600 nm, primary screen (AID 1175).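 Further: recombinant parasite enzyme with a five histidine tag at its C terminus; test concentration not given here.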 To be noted: PfDHODH enzyme, DCIP absorbance 600 nm; higher = more signal, called active from +8 up or from −8 down.
Assay [15] is described as follows: inhibition of PAO1 biofilm formation – strain PAO1, LB-PBS medium, absorbance 600 nm, primary screen (AID 1176). Further: test concentration not given here. To be noted: P. aeruginosa PAO1 growth/biofilm, A600, 12 h; higher = more signal.
The nature of assay [16]: growth modulation of vineyard yeast isolate – strain RM11-1a, OD600, basal, 24 h, primary screen (AID 1177).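 Further: cultures grown under basal conditions with no added stressor; test concentration not given here.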 The following applies: S. cerevisiae RM11-1a growth, OD600, 24 h; higher = more signal, called active from +8 up or from −8 down.
Assay [17] is described as follows: growth of efflux-deficient E. coli DRC39 – strain DRC39, OD650, 24 h, E. coli filamentation inducers, primary screen (AID 1178).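 Further: growth measured as culture turbidity by optical density at 650 nm; test concentration not given here.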 To be noted: E. coli DRC39 acrAB, higher = more signal, called active from +8 up or from −8 down.
Assay [18] can be described thus: growth of efflux-deficient E. coli DRC39 – strain DRC39, OD650, 48 h, E. coli filamentation inducers, primary screen (AID 1179).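 Further: screen aims at cell division blockers that make cells filament.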 The following applies: E. coli DRC39 delta-acrAB growth, higher = more signal, called active from +8 up or from −8 down.
Assay [19] can be described thus: viability profiling in RPMI8226 myeloma cells – cell-based, resazurin fluorescence, basal, 24 h, PK04 Diversity Set, profiling panel (AID 1180).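 Further: RPMI8826 multiple myeloma cell line at 5000 cells per well; test concentration not given here.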 The following applies: higher = more signal.
Assay [20] has as its target E3 ubiquitin-protein ligase XIAP (Homo sapiens) (UniProt P98170). The experiment in a line: small molecules binding XIAP protein – biophysical, small-molecule microarray, fluorescence 635 nm, primary screen (AID 1181).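 Further: score merges 667 nm emission and signal to noise over triplicate slides.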 The following applies: higher = more signal.

Molecules are shown by their SMILES. Activity calls are given as the source filed them. Unless noted, how the calls were made is not given here.

Dihydroorotate dehydrogenase (quinone), mitochondrial (Plasmodium falciparum (isolate 3D7)), sequence (Q08210 whole entry, looked up): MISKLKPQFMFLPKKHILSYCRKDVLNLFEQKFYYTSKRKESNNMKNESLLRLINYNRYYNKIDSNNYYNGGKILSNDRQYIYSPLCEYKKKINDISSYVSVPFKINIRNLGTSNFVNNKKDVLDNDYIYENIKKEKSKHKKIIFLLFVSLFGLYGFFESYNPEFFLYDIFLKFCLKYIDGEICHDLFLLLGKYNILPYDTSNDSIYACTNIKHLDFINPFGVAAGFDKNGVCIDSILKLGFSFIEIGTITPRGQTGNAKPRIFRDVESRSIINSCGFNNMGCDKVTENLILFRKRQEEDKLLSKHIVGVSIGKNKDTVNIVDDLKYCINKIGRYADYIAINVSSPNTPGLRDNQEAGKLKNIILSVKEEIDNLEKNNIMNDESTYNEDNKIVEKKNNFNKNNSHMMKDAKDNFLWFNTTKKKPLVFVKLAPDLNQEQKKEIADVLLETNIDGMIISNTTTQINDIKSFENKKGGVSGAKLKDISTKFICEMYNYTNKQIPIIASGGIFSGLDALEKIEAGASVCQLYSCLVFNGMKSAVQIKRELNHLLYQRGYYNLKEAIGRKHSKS
E3 ubiquitin-protein ligase XIAP (Homo sapiens), sequence (P98170 whole entry, looked up): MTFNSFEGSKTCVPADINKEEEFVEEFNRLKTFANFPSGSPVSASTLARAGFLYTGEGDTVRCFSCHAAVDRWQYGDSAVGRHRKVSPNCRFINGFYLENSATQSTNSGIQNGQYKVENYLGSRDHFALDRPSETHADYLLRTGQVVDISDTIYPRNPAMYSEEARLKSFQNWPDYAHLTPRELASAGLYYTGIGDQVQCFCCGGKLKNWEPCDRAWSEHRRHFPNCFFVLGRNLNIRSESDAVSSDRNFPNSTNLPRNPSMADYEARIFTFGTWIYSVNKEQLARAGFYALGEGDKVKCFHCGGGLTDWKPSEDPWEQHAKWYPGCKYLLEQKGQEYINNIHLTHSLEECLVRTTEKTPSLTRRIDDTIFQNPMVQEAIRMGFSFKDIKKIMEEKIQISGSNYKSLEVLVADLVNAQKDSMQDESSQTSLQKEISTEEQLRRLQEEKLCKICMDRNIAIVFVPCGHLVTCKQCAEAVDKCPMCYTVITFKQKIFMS

Take `CC=CC(O)C1C=CC2C(=O)N(c3ccccc3)C(=O)C2N1Nc1ccc(C(C)C)cc1` (stereo not given): the z-score in assay [1] was 0.0409; in [2], 0.146; in assay [3], 0.645; in assay [4], -0.0872; in [5], -0.849; in assay [6], -1.09. Besides, the z-score in assay [7] is -1.32 (inactive); in assay [8] it was -0.467; in assay [9], -1.08; in [10], -1.65 (inactive); in [11], -1.76; in [12] it was 0.474 (inactive). Also, the z-score was -0.785 (inactive) in [13]; 0.518 (inactive) in assay [15]; 1.11 (inactive) in [16]; -0.457 (inactive) in assay [17]; -1.02 (inactive) in [18]; -0.863 in assay [19]. Also, the composite z-score in assay [14] was 0.784 (inactive); in [20], 0.384.

Regarding `COc1cc2c(cc1OC)CN(C(=O)[C@@H]1[C@H]3C(=O)O[C@H](c4ccccc4)[C@H](c4ccccc4)N3[C@H](c3ccccc3OCCO)[C@@]13C(=O)Nc1ccc(C#CCNC(N)=O)cc13)CC2`, the z-score was 1.12 in [1]; 1.62 in assay [2]; 0.871 in assay [3]; 0.52 in assay [4]; 0.625 in [5]; -1.74 in [6]. In addition, the z-score in assay [7] is 1.63 (inactive); in assay [8], -0.423; in [9] it was -0.322; in assay [10], -0.532 (inactive); in assay [11], 0.0227; in [12], 0.74 (inactive). Further, the z-score is -0.148 (inactive) in assay [13]; 2.93 (inactive) in [15]; 3 (inactive) in assay [16]; 1.13 (inactive) in [17]; 1.31 (inactive) in assay [18]; 0.088 in [19]. Moreover, the composite z-score in assay [14] is -0.839 (inactive); in [20], 0.153.

In the case of `O=C/C=C/c1ccc2c(c1)OCO2`, the z-score in assay [1] is 0.115; in assay [2] it was 0.327; in [3] it was 0.782; in [4] it was -0.251; in assay [5], 0.658; in [6] it was 1.4. The z-score was -0.0743 (inactive) in [7]; 0.365 in assay [8]; 0.386 in assay [9]; -0.362 (inactive) in assay [10]; 0.134 in [11]; -12.8 (active) in [12]. Further, the z-score is -0.155 (inactive) in assay [13]; 0.227 (inactive) in [15]; -1.87 (inactive) in [16]; -1.34 (inactive) in [17]; 0.594 (inactive) in assay [18]; -0.211 in assay [19]. The values for the composite z-score in [14] and in [20] were -1.32 (inactive) and -0.118, respectively.

For `COCCOC(=O)N1C(=O)[C@@]2(c3cc(C#CC4=CCCCC4)ccc31)[C@H](C(=O)N1CCc3cc(OC)c(OC)cc3C1)[C@H]1C(=O)O[C@H](c3ccccc3)[C@H](c3ccccc3)N1[C@@H]2c1ccccc1OCCO`, the z-score in assay [1] is 0.145; in assay [2], 0.299; in assay [3], 0.274; in assay [4], -1.37; in [5] it was -1.06; in assay [6], 0.0701. The z-score was 2.17 (inactive) in [7]; -0.701 in assay [8]; -0.72 in assay [9]; 0.267 (inactive) in assay [10]; -0.437 in assay [11]; 1.11 (inactive) in [12]. For the same compound, the z-score was 0.224 (inactive) in [13]; 2.41 (inactive) in assay [15]; 1.78 (inactive) in [16]; -0.649 (inactive) in assay [17]; 0.418 (inactive) in [18]; -0.135 in assay [19]. Besides, the results for the composite z-score in assay [14] and in [20] were -0.0424 (inactive) and 0.0039, respectively.

Take `COC(=O)[C@@]1(Cc2ccc(F)cc2)[C@H]2c3cc(C(=O)N4CCCC4)n(Cc4cccc5ccccc45)c3C[C@H]2CN1C(=O)c1ccccc1`: the z-score in [1] was -0.805; in assay [2], 0.42; in assay [3], 0.0082; in [4], -1.03; in [5], -1.07; in assay [6] it was 3.8. The z-score in assay [7] is -1.48 (inactive); in assay [8] it was 0.127; in [9] it was -0.779; in [10], 0.785 (inactive); in [11], -0.296; in [12], 1.28 (inactive). The z-score in assay [13] is -1.53 (inactive); in [15], 0.784 (inactive); in assay [16], 0.0161 (inactive); in [17], -1.11 (inactive); in assay [18], -0.974 (inactive); in assay [19], -1.25. Further, the composite z-score was -0.422 (inactive) in assay [14] and 0.487 in assay [20].

As to `CCOC(=O)C1=CC[C@@H](c2ccccc2Cl)N(S(=O)(=O)c2ccc(C)cc2)C1`, the z-score in [1] is -0.378; in assay [2], -0.529; in assay [3] it was 0.15; in assay [4] it was -1.63; in assay [5], -1.51; in [6], 4.34. The z-score in assay [7] was -0.0958 (inactive); in assay [8], -0.329; in assay [9], -1.99; in assay [10] it was -0.561 (inactive); in assay [11] it was -0.358; in assay [12], -1.65 (inactive). Further, the z-score in assay [13] was 0.0161 (inactive); in assay [15] it was -0.308 (inactive); in assay [16], -0.24 (inactive); in [17] it was -0.203 (inactive); in [18], 1.03 (inactive); in assay [19], -1.37. In addition, the composite z-score is -0.978 (inactive) in assay [14] and -0.0115 in [20].

As to `COC(=O)c1c(CC[C@@H](CO)NC(=O)N[C@@H](Cc2ccccc2)Cn2cc(C3(O)CCCCC3)nn2)oc(C(C)=O)c1C(=O)OC`, the z-score in assay [1] is 0.548; in assay [2], 2.01; in assay [3], -0.889; in assay [4], 0.513; in assay [5], -1.69; in [6], 0.384. The z-score in assay [7] is 0.349 (inactive); in assay [8], -0.614; in assay [9] it was -0.403; in [10], 0.215 (inactive); in assay [11] it was -0.172; in [12], -3.95 (inactive). In addition, the z-score in assay [13] was 1.37 (inactive); in [15] it was -0.452 (inactive); in [16], -2.6 (inactive); in assay [17], 1.05 (inactive); in [18], 0.874 (inactive); in assay [19], 0.428. For the same compound, the composite z-score in assay [14] was -4.08 (inactive); in assay [20], 0.0762.

For the compound `CN(C)C(=O)[C@@]1(CCC(=O)OC(C)(C)C)N=C(c2ccc(OCCCO)cc2)O[C@H]1c1ccccc1`, the z-score in [1] was -0.211; in assay [2] it was 0.687; in assay [3] it was -0.517; in [4], 0.301; in [5], -1.48; in assay [6], 0.26. Moreover, the z-score in assay [7] was -0.58 (inactive); in assay [8], -1; in assay [9] it was 0.279; in [10], 0.107 (inactive); in assay [11] it was -0.299; in assay [12] it was -0.757 (inactive). Further, the z-score in assay [13] was -0.441 (inactive); in [15] it was 0.401 (inactive); in assay [16] it was -0.346 (inactive); in assay [17] it was 0.541 (inactive); in assay [18], -0.353 (inactive); in assay [19] it was 0.276. Moreover, the composite z-score in assay [14] is -0.507 (inactive); in assay [20], -0.168.

For `N#Cc1ccc(NN2C(C(O)C3CCCCC3)C=CC3C(=O)N(c4ccccc4)C(=O)C32)cc1` (stereo not given), the z-score is -0.669 in assay [1]; -0.515 in assay [2]; 0.595 in [3]; -0.185 in [4]; -0.32 in [5]; -2.19 in assay [6]. Besides, the z-score is -2.17 (inactive) in assay [7]; 0.234 in assay [8]; 0.318 in assay [9]; -0.609 (inactive) in assay [10]; -0.779 in assay [11]; -0.394 (inactive) in assay [12]. In addition, the z-score is -0.668 (inactive) in assay [13]; 1.14 (inactive) in assay [15]; -0.28 (inactive) in assay [16]; -0.427 (inactive) in assay [17]; -0.673 (inactive) in assay [18]; -0.848 in assay [19]. Also, the composite z-score is -0.177 (inactive) in assay [14] and 0.262 in [20].
